Screening results as filed in PubChem.
TDP1 cell noCPT: qHTS for Inhibitors of human tyrosyl-DNA phosphodiesterase 1 (TDP1): qHTS in cells in absence of CPT; Potency, µM (doses to about 46.2 µM), most hits filed as inhibitors; DT40 Tdp1-/- hTDP1 cells, no CPT, ATP luminescence, 48 h; AID 686978, 2013; 15% of 420,000 active; also: nearly all actives have a fitted effect of over 55% in size
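A cellular qHTS used chicken DT40 cells lacking endogenous Tdp1 but carrying stably transfected human TDP1. Compounds were applied without camptothecin, and cell growth kinetics were judged by ATP-dependent luminescence after ≥48 hr.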
ELG1 repair inh: blocks ELG1-dependent DNA repair in HEK293T cells | HEK293T ELG1-luciferase reporter, luminescence, 16 h; DNA damage induced by 5-fluorouridine | Potency, µM (series often up to 46.1 µM), usual class: inhibitors | 2.3% of 330,000 active; also: nearly all actives have a fitted effect of over 55% in size
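Cells (2,000 per well) received 5-fluorouridine plus test compound or DMSO and were incubated 16 hr at 37 °C, 5% CO2. Luciferase activity was read by luminescence 30 min after ONE-Glo addition; signal suppression marked inhibition of damage-induced ELG1 function.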
DT40 TDP1 CPT: DT40-hTDP1 cell growth loss with CPT; AID 686979; Potency, µM (top dose mostly 46.2 µM), hits mostly inhibitors; chicken DT40 Tdp1-/-;hTDP1 cells + 20 nM CPT, ATP luminescence, 48 h; 12% of 420,000 active; also: nearly all actives have a fitted effect of over 55% in size
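Chicken DT40 Tdp1-/- cells stably complemented with human TDP1 were seeded at 400 cells/well in medium containing 20 nM camptothecin, exposed to pin-transferred compounds, and grown at 37 °C for at least 48 hr. Viability was read as ATP luminescence.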
IL-1B inflam inh: blocks inflammasome-driven IL-1 beta release. 4.7% of 360,000 active. THP-1 LPS/ATP IL-1B secretion, AlphaLISA, 16 h; stronger effect = lower value. activity change, % at 57.5 µM; in the data active = activity change below about -50%; inconclusive = mostly about -30% to -49%
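Secreted IL-1B measured by AlphaLISA bead assay after 16 h compound exposure of THP-1 cells; compounds (final up to 57.5 uM) added 1 h before LPS (250 ng/mL) and ATP (1.25 mM) stimulation; lower signal means less secretion.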
HT1080NT lethal: kills 2HG-producing HT-1080-NT fibrosarcoma cells; Potency, µM (titrated, usually from 46.1 µM), usual class: cytotoxic; 1.6% of 360,000 active; AID 686970; HT-1080-NT fibrosarcoma viability, CellTiter-Glo ATP luminescence, 48 h;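 also: NT is the 2HG producing partner of a matched IDH1 knockdown line; nearly all actives have a fitted effect of over 55% in size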
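HT-1080-NT; 750 cells/well; 5% FBS RPMI; 48 h compound, 37 degrees C; CellTiter-Glo luminescence; curve fitting and curve-class assignment.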
HT1080 IDH1KD tx: kills HT-1080 cells with IDH1 knockdown. HT-1080 IDH1 knockdown viability, ATP luminescence, 48 h. 2% of 360,000 active. AID 686971. Potency, µM (series often up to 46.1 µM), actives largely listed as cytotoxic
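In this qHTS, HT-1080 cells depleted of IDH1 are exposed for 48 h at 37 °C to compound titrations. Toxicity is scored from CellTiter-Glo luminescence, with DMSO as full viability and medium alone as none.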
A number is an active result; n = inactive; u = inconclusive; x = no result given; [ ] = remark or other dose. Shown are actives, neighbours in structure and some others; about 19% of the full set was active somewhere. Unless noted, calls follow the shape of the dose curve; as a rule, active = well fitted curve in the direction sought with a large enough effect; inconclusive = small, poorly fitted or top-dose-only effect, or another doubt; inactive = no such curve, though single readings can be large; an effect the other way counts as inactive or inconclusive.

SMILES	TDP1 cell noCPT	ELG1 repair inh	DT40 TDP1 CPT	IL-1B inflam inh	HT1080NT lethal	HT1080 IDH1KD tx
COc1cc(C(=O)NCC(c2ccco2)N2CCc3ccccc32)cc(OC)c1OC (configuration not stated)	9.2µM	u	u	n	n	n
CCOC(=O)c1c(NC(=O)CN2CCN(C)CC2)sc(C(=O)Nc2ccccc2)c1C	u	u	u	-162.1	u	23.1µM
CCN(CC)S(=O)(=O)c1cccc(C(=O)c2c(C)cc3ccccn23)c1	21µM	u	u	n	n	n
CN(C)CCN(C)C1CN(C2CCCC2)S(=O)(=O)C1 (configuration not stated)	n	x	n	n	n	n
CN1C(=O)C[C@@H](C(=O)N[C@@H](Cc2cnc[nH]2)C(=O)N2CCC[C@H]2C(N)=O)NC1=O	n	x	n	x	x	x
COc1ccc(S(=O)(=O)Nc2ccc3c(c2)C(=O)N([C@H](C)CO)C[C@H](C)[C@@H](CN(C)Cc2ccncc2)OCCCC[C@@H](C)O3)cc1	u	x	n	n	n	n
O=C(c1cccs1)N1CCN(c2nc3c(F)cc(F)cc3s2)CC1	u	n	u	u	n	n
Cc1cn([C@H]2C[C@H](O)[C@@H](/C=C/C(=O)NCCC(c3ccccc3)c3ccccc3)O2)c(=O)[nH]c1=O	n	x	n	n	n	n
CN1/C(=C\C(=S)NC(=O)c2cccc(Br)c2)C(C)(C)c2ccccc21	5.2µM	u	9.2µM	n	n	u
CCN(c1ccccc1)S(=O)(=O)c1ccc(C(=O)N(C)Cc2cccs2)cc1	23µM	u	u	n	n[9.24 µM]	n
CN(C)c1ccc(/C=C2/C=C(c3ccc4c(c3)CCCC4)OC2=O)cc1	u	n	u	n	n	n
CCOC(=O)c1c(CSc2ccccc2)oc2ccc(O)cc12	21µM	n	u	n	n	n
C/C(=N\Nc1nc2ccccc2s1)c1ccc(Br)s1	u	n	u	-103	u	u
Cc1cc(C)c(Nc2nc3ccccc3n3c(C)nnc23)c(C)c1	13µM	x	14.6µM	x	x	x
Clc1ccc(C=NNc2ccccn2)c(Cl)c1	n	x	n	n	n	u
COc1cccc(-c2cc(C(=O)Nc3ccncc3)c3ccccc3n2)c1	16µM	n	u	n	n	n
O=C(Nc1ccc(Cl)cc1)c1ccc(-n2cnnc2)cc1	n	x	n	x	x	x
COC(=O)C1=CN(c2cccc(OCc3ccccc3)c2)C(N)=C(C#N)C1c1ccccc1 (configuration not stated)	u	x	u	n	n	n
COc1ccc(S(=O)(=O)N2CCCC2)cc1C(=O)O	n	n	n	n	n	n
Cc1ccc(C)c(C(=O)N2CCC(c3nc4c(nnn4Cc4ccccc4)c(=O)[nH]3)CC2)c1	8.2µM	x	u	x	x	x
O=C(NCc1cccc(Cl)c1)c1ccc2c(Cl)c3c(nc2c1)CCCC3	14.6µM	x	u	x	x	x
COc1cccc(-c2n[nH]nc2C2=CC(=O)C[C@H](c3ccc(F)cc3)C2)c1	u	x	u	u	n	n
Cn1c(C(=O)N2CCN(c3ncccn3)CC2)cc2c(=O)n(C)c3ccccc3c21	21µM	9.2µM	u	n	n	n
COc1cc(NC(=O)Nc2cccc(-c3noc(C)n3)c2)cc(OC)c1OC	23µM	x	u	x	x	x
CO/N=C(\C(=O)N[C@@H]1C(=O)N2C(C(=O)O)=C(CSc3nnnn3C)CS[C@H]12)c1csc(N)n1	n	x	n	x	x	x
Cc1ccccc1NC(=O)COC(=O)CCC(=O)c1cccs1	n	n	n	n	n	n
